Reference: the supplement of paper PMC3414501
Where a name gives a salt, the structure may show the parent alone. A number with no mark means an inactive call.

Experiments:
[1] = tested on: S. cerevisiae SK1 pCDA2-eGFP (USY613), sporulating; experiment: CDA2-GFP sporulation assay sensitivity score (z-score vs DMSO controls); higher = stronger inhibition of sporulation, active = hit call of the paper;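 also: active if sensitivity score above 5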
[2] = tested on: S. cerevisiae AD1-9 (efflux-pump deficient), vegetative growth in YPD; experiment: growth sensitivity score (doubling time z-score vs DMSO controls); higher = slower growth, strongly negative scores also mark growth inhibition (complete suppression), active = hit call of the paper
Summary of the method: (§1)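 Optical density of Saccharomyces cerevisiae cultures in microtiter plates was followed every 15 min for 24 hours after seeding at an OD600 of 0.065. Eight solvent-only wells were run per experiment. Growth sensitivity scores were found by subtracting the solvent-only mean from the compound mean and dividing by the solvent-only standard deviation.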

[3] = tested on: S. cerevisiae BY4741 (wild-type), vegetative growth in YPD; experiment: as above
Summary of the method: as §1

Compound | CDA2-GFP sporulation assay sensitivity score [1] | growth sensitivity score [2] | growth sensitivity score [3]
C[N+]1(C)CCC(OC(=O)C(O)(c2ccccc2)C2CCCC2)C1 (stereo not drawn) [Glycopyrrolate] (stock concentration (mM, diluted 1:100): 10) | 1.55 | -0.14 | -0.04
CC(c1cc2ccccc2s1)N(O)C(N)=O (stereo not drawn) [Zileuton] (stock concentration (mM, diluted 1:100): 10) | -0.22 | 0.45 | -0.81
CO[C@H]1O[C@@H]2O[C@@]3(C)CC[C@H]4[C@H](C)CC[C@@H]([C@H]1C)[C@@]24OO3 [Artemether] (stock concentration (mM, diluted 1:100): 10) | 7.92 | 9.66 (active) | 17.6 (active)
CN1CCCCC1CCN1c2ccccc2Sc2ccc([S+](C)[O-])cc21 (stereo not drawn) [Mesoridazine] (stock concentration (mM, diluted 1:100): 10) | -0.29 | 278 (active) | 66 (active)
CC(=O)[C@]1(O)Cc2c(O)c3c(c(O)c2[C@@H](O[C@H]2C[C@H](N)[C@H](O)[C@H](C)O2)C1)C(=O)c1ccccc1C3=O [Idarubicin hydrochloride] (stock concentration (mM, diluted 1:100): 9.3) | -0.06 | 174 (active) | 128 (active)
COc1ccc(C2CNC(=O)C2)cc1OC1CCCC1 (stereo not drawn) [Rolipram] (stock concentration (mM, diluted 1:100): 10) | -2.81 | -1.05 | -0.71
